According to ChEMBL document CHEMBL4513216, “Probing the Open Global Health Chemical Diversity Library for Multistage-Active Starting Points for Next-Generation Antimalarials” (ACS Infect Dis, 2020):
In all, about 69,000 compounds went through this assay and about 8,600 (12%) showed an effect of 50% or more. The list comes from a sample in which strong results are over-represented; it also holds similar structures and randomly drawn compounds.

The compounds below were run on Plasmodium berghei (assay: Screen against P. berghei liver stage (PbLuc), transformed with Luciferase, at 10uM). Details: tested at 10 uM.
Assay type: functional, HepG2

Row | Structure (SMILES) | INHIBITION [%]
1 | Fc1cnc(N2CC[C@@H]3O[C@@H](COCc4cccnc4)CC[C@@H]32)nc1 | 31.4
2 | O=S(=O)(C1CC1)N1CC[C@H](OCC2CC2)[C@@H]1Cc1cccnc1 | -4.02
3 | CCN1CCN(C(=O)c2nc(C)n(-c3ccccc3Cl)n2)CC1 | 50.4
4 | CN(Cc1ccc(-n2cccn2)cc1)c1nc(N)nc2c1CCNCC2 | 45
5 | Cc1ccccc1-n1cnc(Cl)c1C(=O)O | 24.4
6 | CCOC(C)c1noc(CN2CCN(CC3CCCC3)CC2)n1 (stereo not drawn) | 28
7 | CCOCCCn1c(NC(=O)c2ccc(C)nc2)nc2ccccc21 | 37.2
8 | COc1ccccc1CN1CC[C@H]2C[C@H](C(=O)N3CCCC3)O[C@H]2C1 | 64.2
9 | CCN(Cc1noc(C(C)(C)C)n1)Cc1ccc(C#N)cc1F | 28
10 | CC(C)C1CN(C(=O)c2ccccc2)CCS1 (stereo not drawn) | 61.3
11 | O=S(=O)(c1cccnc1)N1CCN(CCn2ccnc2)CC1 | -0.113
12 | CSCCNC(=O)c1coc(COc2ccc(F)cc2)n1 | 49.5
13 | COCC1c2c(cnn2C)CCN1Cc1ccco1 (stereo not drawn) | 35.8
14 | Cn1cc(CN2CCCC3(CCCCN3S(C)(=O)=O)C2)cn1 (stereo not drawn) | 18.3
15 | CC(C)CN1CCC2(CCN(Cc3ccc(F)cc3)CC2)C1=O | -15.9
16 | Cc1ccc(C(C(=O)NC(C)(C)CN2CCCC2)N(C)C)cc1 (stereo not drawn) | 35.7
17 | CCCOC1CCCN(C(=O)c2cc(CN(CC)CC)c(CC)o2)C1 (stereo not drawn) | 18.5

Row | Structure (SMILES) | INHIBITION [%]
18 | CN(Cc1cccnc1)C1CC2(CCN(Cc3cccnc3)CC2)C1 | 70.7
19 | Cc1nc(C)n(CCNC(=O)C2(C)CC(c3ccccc3)=NO2)n1 (stereo not drawn) | 23
20 | CC(C)N1CCOC(Cc2nn3c(Cc4ccccc4)nnc3s2)C1 (stereo not drawn) | 45.5
21 | O=C(C1CCCC1)N1C[C@@H]2CCN(c3cccnc3)C[C@@H]2C1 | 54.4
22 | CCN(Cc1c(F)cccc1Cl)c1cc(C2CCNCC2)nc(C)n1 | 39.6
23 | Cc1nc(Nc2nnc(C)s2)cc(C2CCCN2c2ccncn2)n1 (stereo not drawn) | 25.6
24 | CCn1cc(-n2cc3nc(N4CCC(O)CC4)[nH]cc-3c2=O)cn1 | -10.6
25 | COc1c(CNC2CCOc3c(Cl)cccc32)c(C)nn1C (stereo not drawn) | 77.8
26 | O=C(O)c1cc(-c2cncnc2)cc(S(=O)(=O)N2CCCCCC2)c1 | -8
27 | Cc1ccc(C(=O)N2CCC3(CCCCC3)C2)c(=O)[nH]1 | 21.7
28 | O=C1CCCCN1CCc1nc(-c2cccnn2)no1 | 52.9
29 | CC(C)CCC(=O)NCCc1ccn(-c2ccccc2)n1 | 5.7
30 | Cc1ccsc1CNCCCOc1ccccn1 | -19.1
31 | O=C(NC1CC1)[C@H]1CC[C@@H]2[C@@H](CCN2CCOCc2ccccc2)O1 | 10.4
32 | c1ccc(CN2Cc3[nH]nc(COCC4CC4)c3C2)nc1 | 30.5
33 | CN(C)S(=O)(=O)N1CCCC(c2nccnc2-c2cccc(Cl)c2)C1 (stereo not drawn) | 5.37
